Laboratory results as given in PubChem BioAssay (NCI).
About 79,000 compounds went through this panel and 15% of them were active in at least one assay; those are over-represented in the sample as a whole. Unmarked numbers belong to inactive results. The source made the active and inactive calls. Rule as the data show it: active = growth inhibition above about 70%; inactive = the rest.

Columns and labels:
[1] = NCI Yeast Anticancer Drug Screen. Data for the rad50 strain (AID 155);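 also: 0% = growth of vehicle-only cultures of the same strain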; conditions: S. cerevisiae rad50 strain growth inhibition, hits give high values
Method in brief: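 Yeast carrying a defined DNA repair defect were exposed to test compounds, and growth was compared with vehicle-treated controls to give percent inhibition.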

[2] = NCI Yeast Anticancer Drug Screen. Data for the mec2-1 strain (AID 157); conditions: S. cerevisiae mec2-1 strain, hits give high values
Method in brief: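 Each compound was tested on mec2-1 yeast, a strain altered in DNA damage repair or cell cycle control. Growth inhibition is reported relative to vehicle.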

[3] = NCI Yeast Anticancer Drug Screen. Data for the sgs1 mgt1 strain (AID 161);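 also: 0% = growth of cultures given vehicle only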; conditions: S. cerevisiae sgs1 mgt1 strain, hits give high values
Method in brief: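 Genetically altered yeast, compound exposure, growth inhibition relative to vehicle.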

[4] = NCI Yeast Anticancer Drug Screen. Data for the cln2 rad14 strain (AID 165);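 also: 0% = growth equal to vehicle treated cultures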; conditions: S. cerevisiae cln2 rad14 strain, hits give high values
Method in brief: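 Test compounds were added to cln2 rad14 yeast cultures; inhibition of growth was then determined by comparison with vehicle treatment.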

[5] = NCI Yeast Anticancer Drug Screen. Data for the bub3 strain (AID 167); conditions: S. cerevisiae bub3 mutant strain, hits give high values
Method in brief: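 Compounds were applied to a genetically altered yeast strain carrying a cell-cycle control defect. Growth inhibition was scored against vehicle-treated controls.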

[6] = NCI Yeast Anticancer Drug Screen. Data for the mlh1 rad18 strain (AID 175); conditions: S. cerevisiae mlh1 rad18 strain growth inhibition, hits give high values
Method in brief: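 Inhibition values reflect reduced growth of mutant yeast versus vehicle-treated controls following compound exposure; the mutations affect DNA damage repair.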

[7] = at 5.0 µM (retest, dose inferred, filed as 0.5)
[8] = at 50.0 µM (retest, dose inferred, filed as 5.0)

SMILES | growth inhibition [1, 7] [%] | growth inhibition [1, 8] | growth inhibition ([1]; at 50.0 µM) | growth inhibition [2, 7] [%] | growth inhibition [2, 8] | growth inhibition ([2]; at 50.0 µM) | growth inhibition [3, 7] [%] | growth inhibition [3, 8] | growth inhibition ([3]; at 50.0 µM) | growth inhibition [4, 7] [%] | growth inhibition [4, 8] | growth inhibition ([4]; at 50.0 µM) | growth inhibition [5, 7] [%] | growth inhibition [5, 8] | growth inhibition ([5]; at 50.0 µM) | growth inhibition [6, 7] [%] | growth inhibition [6, 8] | growth inhibition ([6]; at 50.0 µM)
CCOC(=O)CN1C(=O)S/C(=C/c2ccc([N+](=O)[O-])o2)C1=O | 9 | 93% (active) | 77.2% (active) | 3 | 94% (active) | 76% (active) | 12 | 98% (active) | 91.3% (active) | -3 | 89% (active) | 56.3% | 3 | 96% (active) | 86% (active) | 21 | 96% (active) | 87.1% (active)
Cc1cc(Br)cc(C(=O)Cl)c1O | -159 | -90% | 32.5% | -51 | -24% | 22% | -68 | -54% | 30.2% | -69 | -11% | 28.7% | -74 | -47% | 5.9% | -150 | -67% | 34.7%
CC/C(=C(\CC)c1ccc(O)c(CN(CCO)CCO)c1)c1ccc(O)cc1 | -3 | 11% | 36.9% | -1 | 5% | 22.2% | -2 | 28% | 69.2% | 0 | -1% | 0.6% | -5 | 25% | 12.5% | -2 | 33% | 73.6% (active)
CCc1ccc(C(=O)O)c2ccccc12 | -8 | 81% (active) | 68.1% | 8 | 48% | 24.9% | -2 | 72% (active) | 35.1% | 8 | 69% | 51.6% | -6 | 62% | 8.4% | -1 | 85% (active) | 51.6%
Clc1nc2ccccc2nc1N1CCCCCC1 | 0 | 90% (active) | -17.5% | 2 | 96% (active) | -7.05% | 1 | 72% (active) | 25.6% | -5 | 74% (active) | -21.4% | 9 | 93% (active) | 76% (active) | 2 | 85% (active) | 5.2%
O=C1C2=C(c3ccccc31)C(c1ccccc1Cl)NC(=S)N2 (stereo not given) | -5 | 11% | 82.2% (active) | -11 | 13% | 39.3% | -18 | -4% | 78.5% (active) | 20 | 40% | 63.4% | 14 | 60% | 70% (active) | -8 | 40% | 74.8% (active)
O=C(C(Cl)Cl)N(O)c1ccccc1OCc1ccccc1 | 10 | 52% | 72.2% (active) | 9 | 73% (active) | 41.9% | 8 | 94% (active) | 90% (active) | 6 | 27% | 34.4% | 2 | 67% | 62.4% | 56 | 95% (active) | 89% (active)
[N-]=[N+]=Nc1ccnc2ccc(C3CCCCC3)cc12 | -8 | 99% (active) | 56.5% | -8 | 100% (active) | 30.9% | -8 | 99% (active) | 94.8% (active) | 6 | 99% (active) | 51.1% | -4 | 99% (active) | 67.3% | -2 | 99% (active) | 91.7% (active)
CCOC(=O)CC1(C)C(=O)CCCC1=O | 3 | -2% | -3.7% | -2 | -2% | 2% | 0 | 0% | 3.65% | 0 | -2% | -27.5% | -5 | -2% | -6.7% | -3 | -156% | -1%
CC(=O)OC(OC(C)=O)c1ccc([N+](=O)[O-])o1 | -7 | -39% | 99.4% (active) | -23 | -22% | 99% (active) | -5 | -10% | 99.3% (active) | -3 | -23% | 99.2% (active) | -20 | -87% | 99.5% (active) | 5 | 4% | 99% (active)
